Screens as filed in PubChem.
CD11b adhes inh: inhibitors of CD11b/CD18 adhesion to fibrinogen, primary screen, K562 cells, luminescence; ATPlite luminescence; Mn2+ added to activate the integrin; inhibition, % at 10 µM; Integrin beta-2 (Homo sapiens) + Integrin alpha-M (Homo sapiens), P05107+P11215; 93,000 compounds, 0.54% hits;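 active = primary inhibition of 50% or more at 10 µM, then 40% or more on retest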
CYP2C9 inhib: blockers of cytochrome P450 2C9 activity – biochemical, luminescence, ADME assay, primary screen. P11712. inhibition, % at 5 µM. 96,000 compounds, 20% hits. CYP2C9 Supersomes, luciferin-H conversion;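 active = blocking of liver enzyme CYP2C9 beyond about 50% at 5 µM, limit read from the data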
Target sequence (P11712 whole entry, looked up): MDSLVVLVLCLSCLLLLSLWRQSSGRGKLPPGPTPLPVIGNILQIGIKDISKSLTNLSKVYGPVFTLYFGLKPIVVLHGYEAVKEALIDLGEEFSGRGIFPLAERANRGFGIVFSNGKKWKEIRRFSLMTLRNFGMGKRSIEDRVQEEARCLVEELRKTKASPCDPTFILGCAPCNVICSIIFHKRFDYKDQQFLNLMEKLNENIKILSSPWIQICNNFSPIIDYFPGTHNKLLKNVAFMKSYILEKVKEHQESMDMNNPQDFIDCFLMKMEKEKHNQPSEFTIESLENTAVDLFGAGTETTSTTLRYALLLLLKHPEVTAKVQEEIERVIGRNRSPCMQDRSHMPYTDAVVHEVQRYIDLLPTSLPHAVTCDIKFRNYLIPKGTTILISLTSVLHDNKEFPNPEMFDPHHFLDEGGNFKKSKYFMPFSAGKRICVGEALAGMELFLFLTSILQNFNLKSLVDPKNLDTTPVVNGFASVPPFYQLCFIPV
CYP2C19 inh: blockers of cytochrome P450 2C19 activity – biochemical, luminescence, ADME assay, primary screen; CYP2C19 Supersomes, luciferin-H EGE luminescence, 30 min; inhibition, % at 5 µM; 96,000 compounds, 21% hits; AID 778, 2007;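 active = CYP2C19 inhibition above a set limit at 5 µM in the primary screen, cut at about 50% in these data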;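 also: plate controls were negative control wells for no effect and 2.5 mM tranylcypromine positive control for full effect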
CYP2C19 activ: human CYP2C19 activators, primary screen, biochemical, luminescence; Cytochrome P450 2C19 (Homo sapiens), P33261; recombinant CYP2C19, luciferin-H EGE luminescence; stronger effect = higher value; 0 = fully inhibited enzyme, 1 = untreated enzyme; activation factor at 5 µM; 96,000 tested, under 10 active; AID 1025, 2008;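 active = activation factor of at least 2 at 5 µM in the primary screen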;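 also: 0 = wells with 2.5 mM tranylcypromine and 1 = vehicle-only wells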
CD11b adhes enh: enhancers of CD11b/CD18 adhesion to fibrinogen, primary screen, K562 cells, luminescence. Integrin beta-2 (Homo sapiens) + Integrin alpha-M (Homo sapiens), P05107+P11215. ATPlite luminescence. activation, % at 10 µM. 93,000 compounds, 0.07% hits;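 active = 10 µM primary screen giving 50% or more activity, confirmed by 40% or more on retest at that dose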
CYP2C9 act: human CYP2C9 activators, primary screen, biochemical, luminescence; Cytochrome P450 2C9 (Homo sapiens), P11712; recombinant CYP2C9, luciferin-H conversion; stronger effect = higher value; factor 1 = untreated enzyme, 0 = blocked; activation factor at 5 µM; 96,000 compounds, 1.4% hits;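 active = activation factor of 2 or more for CYP2C9 at a 5 µM dose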;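 also: 0 = sulfaphenazole-blocked wells and 1 = vehicle-only wells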
Starred values were filed as active, the others as inactive; nt = no result given. Rows were chosen to be rich in hits. Some 28% of all compounds tested hit in one or more screens of this group.

SMILES	CD11b adhes inh	CYP2C9 inhib	CYP2C19 inh	CYP2C19 activ	CD11b adhes enh	CYP2C9 act
COc1ccc2c(c1OC)C(=O)N1c3ccccc3C(=O)N(c3ccccc3)C21 (stereo unspecified)	-51	59*	16	0.8	6	0.4
Cc1cc(C)n(CC(=O)c2ccc(Br)cc2)c(=O)c1C#N	-12	7	13	0.9	-6	0.9
O=C(COc1ccc(Cl)cc1)N1CCN(C(=O)c2cccc(F)c2)CC1	5	-1	23	0.8	1	1
CC1Cc2nc(SCC(=O)N3CCc4ccccc43)n(C)c(=O)c2S1 (stereo unspecified)	nt	93*	26	0.7	nt	0.1
CCOc1ccc(NS(=O)(=O)c2ccc(NC(=S)NC(=O)CC(C)C)cc2)cc1	18	99*	90*	0.1	6	0
CCCCSC(=S)N(C)C1CCS(=O)(=O)C1 (stereo unspecified)	nt	29	49	0.5	nt	0.7
COc1cccc(C2c3c(oc4ccc(Cl)cc4c3=O)C(=O)N2c2cc(C)on2)c1OC (stereo unspecified)	-15	29	26	0.7	7	0.7
CC1CCCC(NC(=O)c2n[nH]c(=O)c3ccccc23)C1C (stereo unspecified)	4	20	5	0.9	4	0.8
CCn1c(SCC(=O)Nc2oc(-c3ccccc3)c(-c3ccccc3)c2C#N)nnc1-c1ccncc1	14	78*	58*	0.4	-2	0.2
O=C(CN1C(=O)C2C3C=CC(C3)C2C1=O)N1CCc2ccccc2C1 (stereo unspecified)	nt	-14	-8	1.1	nt	1.1
CCCCC(CC)CNC(=O)c1ccc2c(c1)OCO2 (stereo unspecified)	2	48	27	0.7	2	0.5
Nc1nnc(SCCCC(=O)c2ccccc2)s1	-8	nt	nt	nt	2	nt
Cn1c(SCC(=O)NC(C)(C)C)nnc1-c1cnccn1	-20	18	8	0.9	5	0.8
COC(=O)c1ccc(OCC(=O)c2ccccc2)cc1	7	30	75*	0.3	-4	0.7
Nc1c2c(=O)oc(-c3ccccc3)cc2nn1-c1ccccc1	nt	39	14	0.9	nt	0.6
CCN(CC)S(=O)(=O)c1cccc(-c2cn3cc(C)ccc3n2)c1	-1	67*	61*	0.4	0	0.3
O=C(NCc1ccc2c(c1)OCO2)C1CCN(c2ccc(S(=O)(=O)N3CCCC3)cc2)CC1	10	63*	26	0.7	1	0.4
COc1ccc(NC(=O)CSc2nc3ccccc3c(=O)n2CCCN2CCCCC2)c(OC)c1	-27	16	64*	0.4	0	0.8
COc1cccc(C2=NOC(C(=O)Nc3ccc(OC)c(OC)c3)C2)c1 (stereo unspecified)	9	-12	13	0.9	-4	1.1
CCCC1C(C(=O)OCC)=C(C)NC(C)=C1C(=O)OCC	-18	68*	94*	0.1	0	0.3
Cc1cccc(NC(=S)NNC(=O)c2ccccc2OC(F)F)c1	-1	47	33	0.7	3	0.5
CCC(CC)C(=O)NCCc1ccc(F)cc1	2	15	27	0.7	-3	0.9
COCCCNC(=O)C1CCCN(C(=O)Nc2ccc(OC)cc2)C1 (stereo unspecified)	nt	8	-7	1.1	nt	0.9
Cc1ccc(CCNC(=O)C2CCN(C(=O)N(C)C)CC2)cc1	-23	11	5	0.9	-4	0.9
COc1cc(C2c3c(oc4ccccc4c3=O)C(=O)N2c2ccc(C)cn2)ccc1O (stereo unspecified)	4	68*	9	0.9	-4	0.3
SMILES	CD11b adhes inh	CYP2C9 inhib	CYP2C19 inh	CYP2C19 activ	CD11b adhes enh	CYP2C9 act
O=C(NC1CCCC1)c1ccc(CNc2c(N3CCOCC3)c(=O)c2=O)cc1	2	-20	-21	1.2	-1	1.2
CCc1sc(C(=O)Nc2cccc(C(C)=O)c2)cc1C	2	nt	nt	nt	1	nt
COc1ccccc1/C=N/Nc1nccnc1Cl	-6	47	51*	0.5	-3	0.5
O=C(N/N=C/c1ccc(Sc2ccccn2)o1)c1cc2ccccc2cc1O	-10	88*	98*	0	2	0.1
Cc1ccc(N2C(=O)C3C4CC(=O)C(c5ccccc54)C3C2=O)cc1C (stereo unspecified)	4	nt	nt	nt	1	nt
O=c1cc(O)nc(SCc2ccccc2)n1-c1ccccc1	-3	-12	4	1	3	1.1
C/C(=N\NC(=O)C(NC(=O)c1ccccc1)C(C)C)c1ccccc1 (stereo unspecified)	14	-4	32	0.7	6	1
O=C1C2C(C(=O)N1CCc1ccccc1)C1C=CC2C12CC2 (stereo unspecified)	-3	29	92*	0.1	-4	0.7
Nc1ccccc1-c1nc2ccccc2[nH]1	-17	56*	47	0.5	0	0.4
Cn1c(=O)c(-c2ccccc2N)nc2ccccc21	-37	16	10	0.9	9	0.8
O=C1C2=C(Nc3ccccc3SC2c2ccco2)c2ccccc21 (stereo unspecified)	34	78*	19	0.8	0	0.2
O=C(CSc1nc2ccccc2c(=O)n1Cc1ccc(C(=O)NC2CC2)cc1)NCc1ccco1	-38	53*	35	0.7	-3	0.5
CCOC(=O)c1c(C=O)c(C)n(Cc2ccc(Cl)cc2)c1C	16	84*	28	0.7	-4	0.2
COc1cc(C(=O)N2CCN(S(=O)(=O)c3ccc(F)cc3)CC2)cc(OC)c1OC	1	15	43	0.6	-2	0.8
CCCNS(=O)(=O)c1ccc(CCC(=O)NCc2ccco2)cc1	-4	20	-7	1.1	1	0.8
Cc1ccc(-c2nnc(N3CCN(C(=O)CSc4ncn[nH]4)CC3)c3ccccc23)cc1	-16	64*	70*	0.3	8	0.4
COc1ccc(/C=C2/SC(c3ccc(C)cc3)=NC2=O)cc1OC	6	61*	41	0.6	-1	0.4
COC(=O)c1sc(N)c(C(=O)OC)c1CSc1nnnn1C	-4	55*	92*	0.1	1	0.5
CCOC(=O)C1=C(C)NC2=C(C(=O)C(C(=O)OCC)C(c3ccc(OC)cc3)C2)C1c1ccccn1 (stereo unspecified)	-10	29	29	0.7	-4	0.7
COC(=O)c1cc(NC(=O)Cc2ccccc2[N+](=O)[O-])cc(C(=O)OC)c1	1	79*	-6	1.1	-7	0.2
COc1ccc(OC)c(N(CC(=O)Nc2cccnc2)S(=O)(=O)c2ccccc2)c1	-51	98*	98*	0	-3	0
Cn1ccnc1SCc1ccc([N+](=O)[O-])cc1	2	14	55*	0.4	-3	0.9
O=C(Nc1ccc(Cl)cc1)c1csc(-c2ccccc2)n1	2	38	28	0.7	2	0.6
S=c1[nH]nc(Cc2sc(-c3ccccc3)nc2-c2ccccc2)o1	-16	64*	14	0.9	0	0.4
